Shown are actives, neighbours in structure and some others; about 1.5% of the full set was active somewhere.
Plk1 PBD FP – Plk1 (human) PBD binding inhibition; 97,000 tested, 0.13% active; Plk1 PBD phosphopeptide binding, fluorescence polarization; P53350; inhibition, %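 (tested at about 20 µM)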; in the data active = inhibition above about 34%, passing the limit was not always enough
PLK1 inh – blocks human PLK1 kinase activity | P53350 | recombinant PLK1 kinase, TR-FRET peptide phosphorylation | inhibition, % at 10 µM | 97,000 tested, 0.53% active | AID 619;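 active = inhibition of 50% or more in the single-concentration screen; inactive = inhibition below 50%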;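 also: 0% = DMSO max control and 100% = H-89 dihydrochloride min control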
EphB4 antag – blocks human EphB4 binding to ephrin-B2; EphB4 LBD / TNYL-RAW-Alexa532 peptide, fluorescence polarization; inhibition, % at 7 µM; 97,000 tested, 0.15% active;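 active = inhibition above the screen-wide mean inhibition plus 3 SD, cut at about 15% in these data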;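 also: 0% = DMSO wells and 100% = excess unlabeled TNYL-RAW peptide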
Smad3 FoxH1 inh – Smad3 (human) transcription factor binding inhibition; P84022; TR-FRET Smad3/Dy647-FoxH1 peptide binding, europium anti-His; inhibition, % at 25 µM; 88,000 tested, 0.29% active;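 active = compounds that reduce the energy-transfer binding signal between the protein and its labelled peptide by more than half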;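 also: 0% = Smad3 plus labelled peptide maximal FRET and 100% = peptide-only background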
FAK inh – FAK (human) kinase inhibition; 97,000 tested, 0.84% active; AID 727; biochemical FAK kinase activity assay; inhibition, %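 (tested at 7 µM)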; Q05397; in the data active = inhibition above about 19%;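 also: 0% = DMSO and 100% = reference compound high control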
The depositor's hits bear a star; x = not tested or not shown; [ ] = remark or other dose.

SMILES	Plk1 PBD FP	PLK1 inh	EphB4 antag	Smad3 FoxH1 inh	FAK inh
CC(C)(C)NC(=O)CSc1nc(O)cc(=O)n1-c1ccccc1F	-17	-16	-4	0	-1
CC(=O)c1ccc(-n2nnnc2SCC(=O)N2CCc3ccccc3C2)cc1	17	-8	18*	9	8
CCOC(=O)C1C(=O)Oc2ccc3ccccc3c2C1C1CCOC1=O (centres undefined)	11	63*	-1	-5	1
O=c1c2ccccc2nc(-c2ccco2)n1Cc1ccccc1	-13	-6	4	0	1
COc1ccccc1NC(=O)CSc1nnc(-c2ccccc2)o1	-8	58*	3	0	5
Cn1c(CSc2ncccn2)nnc1SCC(=O)N1CCCCC1	x	x	x	-4	x
CCn1c(COc2ccccc2)nnc1SCC(=O)C(C)(C)C	10	4	-3	59*[fluorescence artefact?]	1
O=c1nc(-c2ccccc2)c2ccccc2[nH]1	7	60*	2	-7	-1
O=C(NC1CCCCC1)N(Cc1cc2cc3c(cc2[nH]c1=O)OCCO3)CC1CCCO1 (centres undefined)	10	-8	2	7	4
Cc1noc(C)c1Cn1nc(C(=O)O)c2ccccc2c1=O	-16	51*	-4	-1	0
CCOC(=O)c1c2c(n(C)c1COC)C(=O)C(=O)c1ccc(Br)cc1-2	12	-8	4	75*	52*
N#Cc1cc2c(nc1SC1CCCCC1O)CCCC2 (centres undefined)	2	-9	1	93*	0
Cc1cc([N+](=O)[O-])nn1CC(=O)NCc1cccs1	-26	-5	5	x	-7
CCN(CC)c1c(-c2ccccc2)c2cc(C)ccc2[nH]c1=O	x	x	x	50*[fluorescence artefact?]	x
Ic1ccc2c(c1)N(c1ccccc1)c1cc(Nc3ccc4nc5ccc(I)cc5[n+](-c5ccccc5)c4c3)ccc1N2	x	x	x	90*	x
O=C1c2ccccc2C(=O)N1CC#CCN1CCN(C2CCCCC2)CC1	-27	-17	-6	7	4
COc1ccc(/C(O)=C2\C(=O)C(=O)N(c3cc(C)on3)C2c2cccc(OC)c2OC)cc1C (centres undefined)	-7	-13	-9	13	-8
COc1ccc(OC)c(-n2c(SCC(N)=O)nnc2-c2c[nH]c3ccccc23)c1	20	70*	0	-4	4
COc1ccc(NC(=O)CSc2nc(N)c(C#N)cc2C#N)cc1	0	62*	4	x	3
O=C(CCS(=O)(=O)c1ccccc1)Nc1nc(-c2ccccn2)cs1	32	-12	-4	-12	-1
CNC(=O)CC(C(=O)O)c1ccc(OC(C)C)cc1 (centres undefined)	3	-10	-5	-10	-2
COc1cccc(OC)c1-c1nn2c(-c3cc(-c4ccccc4)n[nH]3)nnc2s1	3	-12	62*	x	-240
CCCc1[nH]nc2c1C(c1ccc(OC)c(Cn3nnc4ccccc43)c1)C(C#N)=C(N)O2 (centres undefined)	-9	7	17*	-13	3
O=C(C1CC1c1ccccc1)N1CCOCC1 (centres undefined)	x	x	x	-3	x
O=C(C1COc2ccccc2O1)N1CCN(c2ccccc2F)CC1 (centres undefined)	12	1	6	8	-8
SMILES	Plk1 PBD FP	PLK1 inh	EphB4 antag	Smad3 FoxH1 inh	FAK inh
CN1CCC[C@H]1c1cccnc1.O=C(O)c1ccccc1O.O=C([OH2+])c1ccccc1O.O=C([OH2+])c1ccccc1O.O=C([OH2+])c1ccccc1O.[Cu]	x	x	x	97*	x
Fc1ccc(CN2CCCCCCC2)cc1	-7	-6	-9	4	-1
Cc1ccc(-c2nc(C3CCCN(S(=O)(=O)c4ccc(C)cc4)C3)no2)cc1 (centres undefined)	-28	67*	-8	9	-11
Cc1ccccc1C1CC(c2ccc(F)cc2)Nc2nc(N)nn21 (centres undefined)	15	70*	-6	5	-1
O=C(O)/C(=C\c1ccco1)NC(=O)c1cccc2ccccc12	-14	-3	17*	x	-3
CCOC(=O)c1[nH]c(C)c(C(=O)NCCCOC(C)C)c1C	x	x	x	-3	x
CCOC(=O)C1=C(c2ccccc2)N2CCS(=O)(=O)N=C2S1	5	-4	16*	9	2
Clc1cccc(Nc2c3c(nc4ncnn24)CCC3)c1	-11	54*	0	1	1
CCN1CNC(=S)N(c2cccc(C)c2C)C1	-11	-6	3	96*	-3
COCCn1c(SCc2nc3sc(C(=O)OC)c(C)c3c(=O)[nH]2)nc2ccccc21	-24	-11	-9	10	0
COc1ccc(C2SCCN2S(=O)(=O)c2ccc(F)cc2)cc1OC (centres undefined)	-4	0	4	4	-5
Cc1ccc(-c2[nH]nc(N)c2N=Nc2cccc(Cl)c2C)cc1	8	-6	-4	x	3
CCC(=O)n1nc(-c2ccccc2)nc1SCC(=O)Nc1ccc(C)cc1	5	-16	5	x	2
Cn1c(CSCc2ccccc2)nnc1SCC(=O)Nc1nccs1	-2	56*	-6	15	-3
COc1ccc(OC)c(-n2c(SC)nnc2-c2c[nH]c3ccccc23)c1	24	68*	-5	11	-4
Cc1cc(NC(=O)CSc2nc3ccc(Cl)cc3[nH]2)no1	10	50*	1	3	1
CCc1nnc(NC(=O)CSc2nc3c(cc2C#N)CCC3)s1	12	-15	3	9	0
CCCCNC(=O)CS(=O)Cc1nc(-c2ccc(C)cc2)oc1C (centres undefined)	6	-14	-7	-3	-2
CCOc1cccc(C(=O)NC2CCCCC2)c1	1	-10	1	3	-1
Cc1ccccc1C1CC(c2ccc(Br)cc2)Nc2nc(N)nn21 (centres undefined)	0	-3	1	9	0
COc1ccc(Cl)cc1NC(=O)CCc1ccccc1	-29	-8	8	x	-2
CN(C(=O)COc1cc(=O)n(C)c2ccccc12)c1ccc(Cl)cc1	3	-2	-2	5	4
CCc1nnc(SCc2ccc(C(=O)OC)o2)n1N	-28	-15	6	-2	0
CC(C)c1nc(-c2c(N)n(C)c(=O)n(C)c2=O)sc1C(=O)C(C)(C)C	x	x	x	-2	x
Cc1ccc(Nc2ccc([N+](=O)[O-])nc2[N+](=O)[O-])cc1	-13	-11	2	x	-2
O=[N+]([O-])/C=C/c1cn(Cc2ccc(F)cc2)c2ccccc12	-24	-1	16*	x	11
COc1cc(NC(=O)CN(c2cc(C)cc(C)c2)S(=O)(=O)c2c(C)noc2C)cc(OC)c1	1	-5	-7	3	-1
CCOc1ccc(NC(=O)C(C)Oc2ccccc2C(=O)Nc2ccc(C)c(Cl)c2)cc1 (centres undefined)	-3	-8	17*	x	2
CCOC(=O)c1c(NC(=O)CSc2nnc3c(n2)[nH]c2ccccc23)sc2c1CCN(C)C2	-21	1	-7	x	20*
COC(=O)C1C2C=CC3(CN(c4cccc(C)c4)C(=O)C13)O2 (centres undefined)	8	-5	4	-3	2

Screening data (PubChem)
